About 83,000 compounds went through this panel and 20% of them were active in at least one assay; those are over-represented in the sample as a whole.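 How to read the values: 0–100, growth inhibition (40 = 60% inhibited); 0, no net growth; -100 to 0, cell death (-40 = 40% of starting cells died; -100 = all dead).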 Values without a mark were called inactive. Active and inactive are the calls of the source. How the source made its calls: active means growth percent below 10; inactive means the rest.

The values below come from PubChem BioAssay (NCI).

Some test systems named below: T-47D breast; BT-549 breast; MDA-MB-435 melanoma; SW-620 colon; MCF7 breast; HCT-116 colon; KM12 colon; HCC-2998 colon.
Assay in all cases: NCI-60 one-dose screen, 48 h (100 = growth as untreated, 0 = no growth, -100 = all killed)
What all share (conditions): 10 µM unless noted

Consider `C[Si](C)(C)C(c1ccccc1)c1ccccc1`, for which the growth in the test with T-47D breast is 91.4%; with BT-549 breast it was 108%; with MDA-MB-435 melanoma it was 92.1%; in the test on SW-620 colon it was 101%; in the test with MCF7 breast it was 106%; in the test with HCT-116 colon, 97.7%. The growth in the test with KM12 colon is 107%.

In the case of `Cc1ccccc1Nc1n[nH]c(Cc2ccccc2)n1`, the growth with T-47D breast was 101%; in the test with BT-549 breast it was 105%; in the test with MDA-MB-435 melanoma, 107%; in the test with SW-620 colon, 102%; in the test on MCF7 breast, 99.1%; with HCT-116 colon, 99.9%. Besides, in the test with KM12 colon, the growth is 101%.

Consider `COC(=O)c1ccc2c(c1)nc(-c1cc3ccccc3[nH]c1=O)n2-c1cc(C(C)(C)C)[nH]n1`, for which the growth in the test with T-47D breast was 59.3%; in the test with BT-549 breast, 54.6%; in the test with MDA-MB-435 melanoma, 46.4%; with SW-620 colon, 61.8%; in the test with MCF7 breast it was 58.1%; in the test on HCT-116 colon it was 51.1%. Moreover, in the test on KM12 colon, the growth is 44.3%.

As to `CCOC(=O)C1=C(C)NC(=S)NC1c1ccccc1` (stereo not drawn), the growth is 96.2% in the test with T-47D breast; 110% with BT-549 breast; 102% in the test with MDA-MB-435 melanoma; 97.3% in the test with SW-620 colon; 103% in the test with HCT-116 colon; 110% in the test with HCC-2998 colon. In addition, in the test with KM12 colon, the growth is 101%.

For `N/C(=N\O)c1ncc(-c2ccc(C(F)(F)F)cc2)c(NC2CCCCCC2)n1`, the growth in the test on T-47D breast was -57.3% [100 µM] (active); with BT-549 breast, -93.2% [100 µM] (active); in the test with MDA-MB-435 melanoma it was -84.2% [100 µM] (active); with SW-620 colon, -67.4% [100 µM] (active); with MCF7 breast, -92.8% [100 µM] (active); with HCT-116 colon, -95.8% [100 µM] (active). Besides, the growth in the test on KM12 colon is -90.1% [100 µM] (active).

Regarding `CN(C)CC(=O)c1ccc2cc(Br)c3ccccc3c2c1`, the growth is 37.1% in the test on T-47D breast; 60.2% with BT-549 breast; 83.6% with MDA-MB-435 melanoma; 54.7% in the test with SW-620 colon; 63.6% in the test on MCF7 breast; 49.3% with HCT-116 colon. Also, the growth in the test on KM12 colon is 63.7%.

On to `O=C(/C=C/c1cn(-c2ccccc2)nc1-c1ccccc1)OCc1cn(-c2cccc([N+](=O)[O-])c2)nn1`, for which the growth with T-47D breast is 78.2%; with BT-549 breast, 94.7%; in the test on MDA-MB-435 melanoma it was 94%; with SW-620 colon, 90.6%; in the test with MCF7 breast, 86.8%; with HCT-116 colon it was 82.3%. Further, the growth in the test on KM12 colon was 98.6%.

For `COc1cnc2c(c1)C(=O)c1c-2n(CCCN2CCCC2)c(=O)c2cc(Cl)ccc12`, the growth in the test on T-47D breast was 29.3%; with BT-549 breast, 44.5%; in the test with MDA-MB-435 melanoma, 61.1%; in the test with SW-620 colon it was -89.4% (active); in the test with MCF7 breast, -46.1% (active); with HCT-116 colon it was -92.8% (active). Also, in the test on KM12 colon, the growth is 42.4%.

Regarding `CCC(=O)NC1=C(Cl)C(=O)C(NC(=O)CC)=C(Cl)C1=O`, the growth in the test with T-47D breast was -54.4% (active); in the test on BT-549 breast, 119%; in the test with MDA-MB-435 melanoma it was 136%; in the test on SW-620 colon it was -72.1% (active); with MCF7 breast it was 28.3%; in the test with HCT-116 colon, -93.1% (active). For the same compound, in the test on KM12 colon, the growth is 109%.

As for `COc1ccc(Cl)cc1Nc1nc(C(F)(F)F)ccc1C(=O)NN`, the growth with T-47D breast is 29.4%; in the test with BT-549 breast it was 20.2%; in the test with MDA-MB-435 melanoma, 40.2%; in the test on SW-620 colon, 88.6%; in the test on MCF7 breast, 90.4%; in the test with HCT-116 colon, 38.8%. The growth in the test with KM12 colon was 38.6%.

Regarding `COc1ccc2nc3cc(Cl)ccc3c(NC(=O)CSc3ccc(Cl)cc3)c2c1`, the growth was -79.6% (active) in the test on T-47D breast; -98.7% (active) in the test with BT-549 breast; -82.4% (active) in the test on MDA-MB-435 melanoma; -80.4% (active) with SW-620 colon; -60% (active) with MCF7 breast; -94.4% (active) in the test with HCT-116 colon. In addition, the growth in the test with KM12 colon was -75.4% (active).

For the compound `O=C1OCC2=C1C(c1ccccc1)c1cc3c(cc1N2CCO)OCO3` (stereo not drawn), the growth was 1.16% (active) in the test with T-47D breast; 43.9% with BT-549 breast; 2.96% (active) in the test on MDA-MB-435 melanoma; 23.6% with SW-620 colon; -11.1% (active) in the test on MCF7 breast; 7.22% (active) in the test with HCT-116 colon. Further, the growth with KM12 colon was 23.3%.

`CC(C)C/C=C/C=C/C(=O)N[C@@H](CC(N)=O)C(=O)N[C@@H]1C(=O)N[C@H](c2ccc(O)cc2)C(=O)N[C@H](CCCN)C(=O)N[C@H]([C@@H](C)O)C(=O)N[C@H](c2ccc(O)cc2)C(=O)N[C@H](c2ccc(O)cc2)C(=O)N[C@H]([C@H](C)O)C(=O)N[C@H](Cc2ccccc2)C(=O)N[C@H](CCCN)C(=O)N[C@H](c2ccc(O[C@H]3O[C@@H](CO)[C@@H](O)[C@@H](O)[C@H]3O[C@@H]3O[C@H](CO)[C@H](O)[C@H](O)[C@@H]3O)cc2)C(=O)N[C@H]([C@H](C)O)C(=O)N[C@H](c2ccc(O)cc2)C(=O)NCC(=O)N[C@H](CC(C)C)C(=O)N[C@H](C)C(=O)N[C@H](c2ccc(O)c(Cl)c2)C(=O)O[C@@H]1C(N)=O`: the growth in the test with T-47D breast was 94.9%; with BT-549 breast, -2.76% (active); with MDA-MB-435 melanoma it was 57.2%; with SW-620 colon, 96.3%; in the test with MCF7 breast, 54.9%; in the test with HCT-116 colon it was 20.4%. Also, the growth in the test on KM12 colon is 44.3%.

On to `C/C(=N\Nc1ccc([N+](=O)[O-])cn1)c1ccc(N)cc1`, for which the growth in the test with T-47D breast is 103%; with BT-549 breast it was 100%; with MDA-MB-435 melanoma, 96.5%; with SW-620 colon, 112%; with HCT-116 colon it was 97.8%; in the test with HCC-2998 colon, 102%. In the test on KM12 colon, the growth was 95.5%.
